PubChem BioAssay (NCI)
About 83,000 compounds went through this panel and 20% of them were active in at least one assay; those are over-represented in the sample as a whole.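 In brief: 96-well plates, 48 h treatment, single concentration, percent growth endpoint.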 The source made the active and inactive calls.

test system: NCI-H23 lung; assay: NCI-60 one-dose screen, 48 h (100 = growth as untreated, 0 = no growth, -100 = all killed); settings: 10 µM unless noted
Procedure: Growth inhibition of the NCI-H23 human Non-Small Cell Lung tumor cell line is measured as a screen for anti-cancer activity. Cells are grown in 96 well plates and exposed to the test compound for 48 hours. Compounds are tested at a single concentration, which is 10^-5 M for most compounds. The reported endpoint is percent growth (GI% or GIPRCNT), where numbers from 0 - 100% represent growth inhibition, and numbers from -100% - 0 represent cell death. For example, a value of 40 represents 60% growth inhibition. A value of 0 means no net growth occurred over the course of the experiment. A value of -40 indicates 40% of cells at the beginning of the experiment died by the end of the experiment. A value of -100 means all cells are dead at the end of the experiment.
NCI-60 Human Tumor Cell Lines Screen was performed using the standard one-dose NCI protocol, which is described in more detail at https://dtp.cancer.gov/discovery_development/nci-60/default.htm.
Compounds with GIPRCNT values below 10 were considered active. Activity score was based on GIPRCNT using the following formula: […]
Score is 0 for GIPRCNT values of 100 or above, 50 for GIPRCNT values of 0, and 100 for GIPRCNT values of -100.

Structure (SMILES) | growth
Nc1c(C(=O)Nc2cccc3cnccc23)sc2nc3c(cc12)CN(Cc1ccccc1)CC3 | 99.9% (inactive)
N#Cc1c(-c2cccc([N+](=O)[O-])c2)nc(SCC(=O)c2ccc(Cl)cc2)[nH]c1=O | 98.5% (inactive)
CCCCCCCC(=O)OCC/C=C/C1OC1C1OC(=O)/C=C\C=C\C(=O)N(C(C)=O)C(=O)/C=C(/C)CCC2OC2C1OC(=O)NC(C)=O (stereo not given) | 84.6% (inactive)
c1ccc(-c2c(-c3ccccc3)[n+](Cc3ccc4ccccc4c3)c(-c3cccc4ccccc34)n2Cc2ccc3ccccc3c2)cc1 | -38.4% (active)
C=C1C(=O)O[C@H]2[C@H]1CC/C(CNC(=O)c1cccc3ccccc13)=C\CC[C@@]1(C)O[C@@H]21 | 70.1% (inactive)
Cc1ccc(/C=N/NC(=O)CSc2nc3ccccc3c(=O)n2Cc2ccc(S(N)(=O)=O)cc2)cc1 | 91.5% (inactive)
O=C1c2c(c3c4cccc(F)c4[nH]c3c3ccc4ccccc4c23)C(=O)N1O | 56.2% (inactive)
Cc1c(C(=O)NCCC(=O)NO)sc2ncnc(Nc3ccc(F)c(Cl)c3)c12 | 101% (inactive)
CCCCCCNC(=O)Nc1ccc2cc3ccc(NC(=O)NCCCCCC)cc3nc2c1 | -39% (active)
CN1C(N2CCN(S(=O)(=O)c3ccccc3)CC2)=NS(=O)(=O)c2ccccc21 | 98.2% (inactive)
O=C(CSc1nc2ccccc2[nH]1)NCc1ccccc1 | 100% (inactive)
N#C/C(=C\c1ccc([N+](=O)[O-])s1)c1nc2cc(Br)ccc2s1 | -27.8% (active)
Cc1ccc(C(=O)/C(=C\c2ccc([N+](=O)[O-])cc2)S(=O)Cc2ccc(Cl)cc2)cc1 (stereo not given) | 41% (inactive)
CSc1nc2sc3cccc(Cl)c3n2c(=N)c1C#N | 90.5% (inactive)
COc1ccc(OC)c(CCn2cncc2-c2c[nH]c3ccccc23)c1 | 55.6% (inactive)
CC(Oc1ccc(C(=O)O)cc1C(F)(F)F)c1ccc(Oc2ccccc2)cn1 (stereo not given) | 98.6% (inactive)
O=C1NN(C(=O)c2ccccc2)C(c2ccc(Cl)c(Cl)c2)=C/C1=C\c1ccc([N+](=O)[O-])cc1 | 85.3% (inactive)
COc1ccc(C(=O)CC#N)cc1 | 107% (inactive)
COc1ccc(C(=O)c2cc(C)c(OC)c(C)c2)c(OC)c1N(C(=O)CCl)C(=O)CCl | 20.8% (inactive)
Fc1ccc2c(-c3cncn3CCc3ccccc3)c[nH]c2c1 | 86.2% (inactive)

Structure (SMILES) | growth
CCC(=O)Oc1ccc(/C(=C(\C)c2ccccc2)c2ccc(OCCN3CCCCC3)cc2)cc1 | 75.1% (inactive)
C/C(=N\Nc1cc(C)nc2ccc(Br)cc12)c1ccc([N+](=O)[O-])cc1 | 88.4% (inactive)
CCCCCN1C=C/C(=C\C(=O)N(C)c2ccccc2Br)c2ccccc21 | 77.8% (inactive)
O=Cc1cc2ccccc2nc1Oc1ccc(C(F)(F)F)cc1 | 85.3% (inactive)
Cc1cnc(C(=O)Nc2nc3ccc(S(=O)(=O)Nc4ccc(C(C)(C)C)cc4)cc3[nH]2)cn1 | 37.4% (inactive)
CCCCCC(=O)Oc1ccc(/C(=C(/C)Cc2ccc(OC)cc2)c2ccc(OCCCN(C)C)cc2)cc1 | 76.7% (inactive)
O=C(Nc1ccc(NC(=O)c2cc(=O)[nH]c3ccccc23)cc1)Nc1cccc(Cl)c1 | 87.9% (inactive)
CC1=C(C(=O)/C=C/c2c[nH]c3ccccc23)C(c2ccccc2)NC(=S)N1 (stereo not given) | 94.5% (inactive)
COc1ccc(C(=O)C2C(C#N)C(C#N)C3c4ccccc4C=CN23)cc1 (stereo not given) | 83.3% (inactive)
CCOC(=O)c1cc(C(=O)c2ccc(Br)cc2)n2ccc(/C=C/c3cc[n+](CC(=O)c4ccc(OC)cc4)cc3)cc12 | 92.5% (inactive)
O=C1C=CC(=O)N1c1cccc(Cl)c1 | 103% (inactive)
CC(Sc1nc2ccccc2c(=O)n1CCc1ccc(S(N)(=O)=O)cc1)C(=O)Nc1ccc(Cl)cc1 (stereo not given) | 79.5% (inactive)
c1ccc(-c2cn3c(ccc4ccccc43)n2)cc1 | 70.5% (inactive)
COc1ccc(C(=O)c2cc(C)c(OC)c(C)c2)c(OC)c1OC(=O)C(Cl)Cl | 29.2% (inactive)
O=c1c2c(c(=O)n1O)c1c3ccc[nH]c3nc1c1nc3[nH]cccc3c12 | 86.7% (inactive)
NC(=S)N1N=C(c2ccccc2)CC1c1cn(-c2ccccc2)nc1-c1ccc(OCc2ccccc2)cc1 (stereo not given) | 104% (inactive)
Cc1cc2nc3c4cc(C=O)ccc4n(CCN(C)C)c3nc2cc1C | 17.4% (inactive)
OCc1cnccc1NCCCOc1ccccc1 | 97.7% (inactive)
Cc1ccc(-c2nc3ccccn3c2/C=C2/C(=O)Nc3cc(Cl)ccc32)cc1 | 72.4% (inactive)
C=CCN1C(=O)/C(=C/C(=O)OC)S/C1=N\NC(=O)c1cc2ccc1/C=C\c1ccc(cc1)/C=C\2 | 88.2% (inactive)
